# According to publication PMC5700166:
# Columns and labels:
# Assay in all cases: protein-binding microarray (PBM); PBM: ~300 nM protein, 6 mM HEPES pH 7.8, 80 mM KCl, 0.5 mM EDTA, 0.5 mM EGTA, 6% glycerol, 35 ng/ul poly-dIdC, 1% milk, 1 h, room temperature; Ap Aiptasia and Nv Nematostella (sea anemones) / Co Capsaspora / Aq Amphimedon (sponge) / Dm Drosophila / Hu human; RHD is the Rel homology domain; high values mean tight binding
# Details in all cases: dsDNA, one strand shown
# GST-Ap-NF-kB RHD = target: T1, GST-Ap-NF-kB RHD (Exaiptasia pallida (Aiptasia), UniProt A0A913YAJ5 2-422)
# T1 sequence: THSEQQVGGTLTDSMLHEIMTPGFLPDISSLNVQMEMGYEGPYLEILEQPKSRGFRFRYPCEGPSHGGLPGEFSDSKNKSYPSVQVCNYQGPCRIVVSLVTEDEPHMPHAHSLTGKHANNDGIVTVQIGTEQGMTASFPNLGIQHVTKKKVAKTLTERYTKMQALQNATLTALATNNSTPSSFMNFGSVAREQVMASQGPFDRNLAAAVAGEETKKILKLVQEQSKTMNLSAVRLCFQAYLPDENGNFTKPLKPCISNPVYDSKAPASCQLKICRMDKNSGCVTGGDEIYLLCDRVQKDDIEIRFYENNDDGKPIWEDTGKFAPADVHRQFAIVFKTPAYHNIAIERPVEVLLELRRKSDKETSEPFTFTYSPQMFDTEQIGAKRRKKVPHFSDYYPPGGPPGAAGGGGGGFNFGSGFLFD
# [1] = target: T2, GST-Nv-NF-kB (Cys allele) (Nematostella vectensis, UniProt E5G601 2-411)
# T2 sequence: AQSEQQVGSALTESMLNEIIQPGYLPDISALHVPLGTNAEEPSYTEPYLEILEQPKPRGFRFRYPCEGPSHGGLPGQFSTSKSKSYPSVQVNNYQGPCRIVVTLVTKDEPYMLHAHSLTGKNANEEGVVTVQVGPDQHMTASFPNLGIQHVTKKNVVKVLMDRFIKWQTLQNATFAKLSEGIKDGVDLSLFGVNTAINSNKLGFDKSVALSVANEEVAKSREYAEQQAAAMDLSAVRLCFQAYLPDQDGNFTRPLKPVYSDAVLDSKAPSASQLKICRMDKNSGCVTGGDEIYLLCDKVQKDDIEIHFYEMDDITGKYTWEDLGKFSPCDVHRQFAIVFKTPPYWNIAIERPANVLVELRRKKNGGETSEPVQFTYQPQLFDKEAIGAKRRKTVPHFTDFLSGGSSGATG
# GST-Co-NF-kB = target: T3, GST-Co-NF-kB (Capsaspora owczarzaki, UniProt F1ARL5 200-546)
# T3 sequence: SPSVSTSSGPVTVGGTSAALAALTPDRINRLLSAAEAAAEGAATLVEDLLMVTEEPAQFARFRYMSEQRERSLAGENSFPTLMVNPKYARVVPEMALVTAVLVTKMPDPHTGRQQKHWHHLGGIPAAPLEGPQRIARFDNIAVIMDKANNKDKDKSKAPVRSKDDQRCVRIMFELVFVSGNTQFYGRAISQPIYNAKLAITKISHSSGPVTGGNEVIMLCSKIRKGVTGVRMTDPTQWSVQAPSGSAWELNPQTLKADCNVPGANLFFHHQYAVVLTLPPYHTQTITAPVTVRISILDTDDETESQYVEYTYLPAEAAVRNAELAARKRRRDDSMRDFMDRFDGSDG
# GST-Dm-Relish = target: T4, GST-Dm-Relish (Drosophila melanogaster, UniProt Q94527 99-473)
# T4 sequence: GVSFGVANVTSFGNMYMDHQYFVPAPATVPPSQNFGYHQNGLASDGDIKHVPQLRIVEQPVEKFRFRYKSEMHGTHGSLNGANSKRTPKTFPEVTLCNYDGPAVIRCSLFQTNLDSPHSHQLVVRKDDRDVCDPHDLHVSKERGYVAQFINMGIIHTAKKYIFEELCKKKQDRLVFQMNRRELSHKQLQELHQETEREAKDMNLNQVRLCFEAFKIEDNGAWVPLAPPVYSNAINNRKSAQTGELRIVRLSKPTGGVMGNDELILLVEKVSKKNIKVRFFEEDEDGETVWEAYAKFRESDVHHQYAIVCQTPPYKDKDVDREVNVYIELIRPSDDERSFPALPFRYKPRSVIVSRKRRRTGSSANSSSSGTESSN
# GST-Aq-NF-kB = target: T5, GST-Aq-NF-kB (Amphimedon queenslandica, UniProt A9Y5G7 2-389)
# T5 sequence: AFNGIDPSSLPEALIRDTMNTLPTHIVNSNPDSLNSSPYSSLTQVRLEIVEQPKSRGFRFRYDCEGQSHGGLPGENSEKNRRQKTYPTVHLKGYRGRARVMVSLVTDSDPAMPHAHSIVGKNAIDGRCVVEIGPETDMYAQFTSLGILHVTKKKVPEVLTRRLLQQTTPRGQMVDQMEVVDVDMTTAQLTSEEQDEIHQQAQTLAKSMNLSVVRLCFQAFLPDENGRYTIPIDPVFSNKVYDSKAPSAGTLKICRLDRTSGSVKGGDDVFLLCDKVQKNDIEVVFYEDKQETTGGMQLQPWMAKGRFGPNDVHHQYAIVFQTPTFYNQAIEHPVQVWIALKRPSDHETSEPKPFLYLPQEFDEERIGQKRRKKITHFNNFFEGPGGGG
Sequence,binding signal (GST-Ap-NF-kB RHD) [z-score],binding signal [1] [z-score],binding signal (GST-Co-NF-kB) [z-score],binding signal (GST-Dm-Relish) [z-score],binding signal (GST-Aq-NF-kB) [z-score]
CCGATTAACATCAAGTATTTCCCTGATGTTAATCGGGTCTTGATTCGCTTGACGCTGCTG,3.79,5.18,4.22,5.66,5.42
CCGATTAACATCAGGCTTTCCCATGATGTTAATCGGGTCTTGATTCGCTTGACGCTGCTG,1.49,2.94,2.07,2.07,2.88
CCGATTAACATCACGGAACTCCCTGATGTTAATCGGGTCTTGATTCGCTTGACGCTGCTG,3,3.34,1.42,4.06,4.43
CCGATTAACATCACCCGTTTCCCTGATGTTAATCGGGTCTTGATTCGCTTGACGCTGCTG,2.8,3.24,3.33,1.19,3.03
CCGATTAACATCAAGGATTTCCCTGATGTTAATCGGGTCTTGATTCGCTTGACGCTGCTG,4.49,6.09,3.24,6.12,6.2
CCGATTAACATCAGGAACCCCCATGATGTTAATCGGGTCTTGATTCGCTTGACGCTGCTG,7.5,5,2.67,9.25,5.35
CCGATTAACATCAGAATTCCCGCTGATGTTAATCGGGTCTTGATTCGCTTGACGCTGCTG,3.59,4.74,3.87,3.89,3.98
CCGATTAACATCAAATCTTTCCCTGATGTTAATCGGGTCTTGATTCGCTTGACGCTGCTG,3.05,5.25,5.78,1.24,4.92
CCGATTAACATCAGAACATTCCCTGATGTTAATCGGGTCTTGATTCGCTTGACGCTGCTG,2.94,4.14,2.6,1.97,5
CCGATTAACATCACATTATCCCCTGATGTTAATCGGGTCTTGATTCGCTTGACGCTGCTG,4.81,5.05,4.75,2.4,3.81
CCGATTAACATCAATGTCCCCCCTGATGTTAATCGGGTCTTGATTCGCTTGACGCTGCTG,5.26,4.79,8.35,3.82,4.85
CCGATTAACATCATCAGGGGGGATGATGTTAATCGGGTCTTGATTCGCTTGACGCTGCTG,4.58,4.51,6.21,4.27,5.18
CCGATTAACATCATAATTCCCAATGATGTTAATCGGGTCTTGATTCGCTTGACGCTGCTG,1.92,3.54,2.94,2.22,2.84
CCGATTAACATCAGGGAATCCTATGATGTTAATCGGGTCTTGATTCGCTTGACGCTGCTG,3.36,4.16,2.52,7.42,4.15
